FLuc counter = qHTS profiling assay for firefly luciferase inhibitor/activator using purifed enzyme and Km concentrations of substrates (counterscreen for miR-21 project); Potency, µM (titrated, usually from 57.5 µM), for inactives: at the top dose activity change, negative = inhibition, most hits filed as inhibitors; Luciferin 4-monooxygenase (Photinus pyralis), P08659; AID 588342, 2011; purified FLuc, Km substrates, luminescence inhibition; actives 6.9% (n = 360,000);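 also: plate controls were vehicle for no effect and reference inhibitor for full effect; nearly all actives have a fitted effect of over 55% in size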
Target sequence (P08659 whole entry, looked up): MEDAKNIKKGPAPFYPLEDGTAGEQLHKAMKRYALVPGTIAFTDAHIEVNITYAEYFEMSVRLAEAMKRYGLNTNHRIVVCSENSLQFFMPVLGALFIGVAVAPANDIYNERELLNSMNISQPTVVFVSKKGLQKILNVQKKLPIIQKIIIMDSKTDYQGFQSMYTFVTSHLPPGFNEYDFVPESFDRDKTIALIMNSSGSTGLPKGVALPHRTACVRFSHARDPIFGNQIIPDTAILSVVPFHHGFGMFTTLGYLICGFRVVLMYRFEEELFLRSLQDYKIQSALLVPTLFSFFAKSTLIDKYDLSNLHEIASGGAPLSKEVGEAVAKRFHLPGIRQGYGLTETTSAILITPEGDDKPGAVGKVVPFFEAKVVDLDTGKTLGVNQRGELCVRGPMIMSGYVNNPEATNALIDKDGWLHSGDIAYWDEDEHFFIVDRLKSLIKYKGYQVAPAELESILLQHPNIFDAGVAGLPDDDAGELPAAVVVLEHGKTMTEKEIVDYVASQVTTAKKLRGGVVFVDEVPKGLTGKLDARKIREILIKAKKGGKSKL
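Purified P. pyralis luciferase (10nM final) with 10uM D-luciferin and 10uM ATP (Km levels) in 50mM Tris acetate pH 7.5, 10mM Mg acetate, 0.01% Tween-20, 0.05% BSA; qHTS 6-point titration, ~60 µM downward; luminescence read.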
Rab9 prom act = qHTS Assay for Rab9 Promoter Activators; Huh7 Rab9 promoter-luciferase reporter, luminescence, 24 h; Potency, µM (titrated, usually from 9.22 µM), for inactives: top-dose activation, negative = inhibition, most hits filed as activators; actives 2.8% (n = 320,000); AID 485297, 2010; also: % of control where 0% means no effect; nearly all actives have a fitted effect of over 60% in size
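Stable Rab9-luc Huh7, 1500 cells/well, 2 h settle; cmpd in DMSO, 24 h, 37 °C/5% CO2; luciferase reagent 10 min RT; luminescence.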
SMN2 splice up = qHTS Assay for Enhancers of SMN2 Splice Variant Expression; actives 2.8% (n = 210,000); Potency, µM (series often up to 46.1 µM), without a hit: top-dose activity change, positive = activation, most hits filed as activators; HEK293 SMN2-luciferase splicing reporter, luminescence, 30-36 h; also: % of control where 0% means no effect; nearly all actives have a fitted effect of over 55% in size
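HEK293 cells carry an SMN2 minigene-luciferase reporter in which exon 7 inclusion puts luciferase in frame. Cells were seeded at 2000 cells/well, attached for 10-12 hours, then exposed to compounds for 30-36 hours at 37C before ONE-Glo luminescence.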
ELG1 DNA repair = qHTS screen for small molecules that inhibit ELG1-dependent DNA repair in human embryonic kidney (HEK293T) cells expressing luciferase-tagged ELG1; Potency, µM (series often up to 46.1 µM), for inactives: at the top dose activity change, negative = inhibition, hits mostly inhibitors; HEK293T ELG1-luciferase reporter, luminescence, 16 h; DNA damage induced by 5-fluorouridine; AID 504467, 2011; actives 2.3% (n = 330,000); also: % is scaled to controls: 0 for no effect and ±100 for the full control effect; nearly all actives have a fitted effect of over 55% in size
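HEK293T cells expressing luciferase-tagged ELG1 (2,000/well) received 5-Fluorouridine plus compound or DMSO for 16 hr at 37 °C. Luciferase was read by ONE-Glo luminescence after 30 min at room temperature.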
NPC1 prom act = qHTS Assay for NPC1 Promoter Activators. Huh7 NPC1 promoter luciferase reporter, 24 h. Potency, µM (top dose mostly 9.22 µM), for inactives: at the highest dose activation, usual class: activators. actives 2.4% (n = 320,000). AID 485313, 2010; also: % of control where 0% means no effect; nearly all actives have a fitted effect of over 60% in size
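NPC1 promoter–luciferase Huh7 cells; 24 h compound; luminescence.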
ELG1 genotoxic = qHTS screen for small molecules that induce genotoxicity in human embryonic kidney (HEK293T) cells expressing luciferase-tagged ELG1; actives 1.3% (n = 330,000); HEK293T ELG1-luciferase reporter, luminescence, 16 h; AID 504466, 2011; Potency, µM (doses to about 46 µM), without a hit: at the top dose activity change, positive = activation, actives largely listed as activators; also: % of control where 0% means no effect; nearly all actives have a fitted effect of over 60% in size
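Reporter readout depends on ELG1 protein level, which increases with genetic stress. After 16 hr compound exposure at 37 °C, luciferase activity was quantified using ONE-Glo.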
* = called active by the depositor; ? = inconclusive; . = no result shown; [ ] = dose if it differs, or a comment. This is a sample that favours compounds with a hit; in the whole collection about 9.4% have one here. Calls follow the shape of the dose curve; as a rule, active = well fitted curve in the direction sought with a large enough effect; inconclusive = small, poorly fitted or top-dose-only effect, or another doubt; inactive = no such curve, though single readings can be large; an effect the other way counts as inactive or inconclusive. Potency is read from the fitted curve at half-maximal effect.

SMILES | FLuc counter | Rab9 prom act | SMN2 splice up | ELG1 DNA repair | NPC1 prom act | ELG1 genotoxic
CCc1sc(C(=O)Nc2ncccc2O)cc1C | 6µM* | 2.2µM* | . | ? | 1.6µM* | ?
Cc1ccc(NC(=O)CCNC(=O)c2ccccc2Cl)nc1 | -1% | 0% | . | 14% | -1% | 10%
CC(=O)c1sc(NCc2ccc(C)cc2)nc1C | 15µM* | 2.8µM* | . | ? | 3.2µM* | 23µM*
O=C(CC1C(=O)N(c2ccc(F)cc2)C(=O)N1Cc1ccc2c(c1)OCO2)Nc1ccc(Cl)cc1 (configuration not stated) | ? | . | 8% | . | . | .
O=C(NCCCNC(=O)c1ccccn1)c1cccc(F)c1 | 3% | 4% | . | -1% | -7% | 4%
Cc1ccc(-c2cc(-c3nnc(SCC(=O)NCC(C)C)n3N)c3ccccc3n2)cc1 | 17µM* | 4% | 4% | 0% | 23% | 1%
Cc1ccnc(NS(=O)(=O)c2ccc(NC(=O)C(C)(C)Oc3ccc(Cl)cc3)cc2)n1 | ? | . | 5% | . | . | .
Cc1ccccc1CNC(=O)c1ccc2[nH]c(C)c(C)c2c1 | -16% | . | . | . | . | .
O=C(CCNS(=O)(=O)c1ccc2c(c1)CCCC(=O)N2)Nc1cccc(Cl)c1 | -2% | . | . | . | . | .
Cc1cc(C)nc(Nc2n[nH]c(C)n2)n1 | -2% | -3% | . | 0% | -5% | -2%
Cc1ccc(N/N=C(\C#N)C(=O)c2ccsc2)cc1 | ? | 12% | . | ? | 22% | -5%
Cc1ccc(NC(=O)COc2ccccc2C=O)cc1Cl | 0.85µM* | 2.5µM* | . | ? | 2µM* | ?
CCN(CC)S(=O)(=O)c1ccc(N2CCOCC2)c(NC(=O)C23CC4CC(CC(Cl)(C4)C2)C3)c1 | 3% | -5% | -15% | 9.2µM* | -1% | -6%
Cc1cc(NC(=O)CSc2nc3c([nH]c4ccccc43)c(=O)n2-c2ccccc2F)no1 | -2% | 7% | . | 21µM* | 0% | -12%
COc1cc(/C=N/Nc2nc3ccccc3s2)cc([N+](=O)[O-])c1O | 11µM* | 22% | . | ? | ? | 4%
O=C(N=Nc1c(O)[nH]c2ccc(F)cc12)c1ccc(NS(=O)(=O)c2cccs2)cc1 | ? | 7% | . | -6% | 4% | 1%
COCCn1c(SCC(=O)Nc2ccc(S(=O)(=O)N(C)C)cc2)nc2ccccc21 | -2% | 8% | -17% | 15µM* | -1% | -6%
COc1cccc(/C=N/Nc2nccnc2Cl)c1O | 2.7µM* | -23% | -66% | ? | -18% | 2.6µM*
Cc1cc(C2=NNC(=NC3CC3)SC2)c(C)n1-c1ccccc1F | 0.21µM* | -37% | -93% | ? | -24% | -11%
CCOc1ccc(N(CC)S(=O)(=O)c2cc(Br)cc3c2N(C(C)=O)C(C)C3)cc1 (configuration not stated) | -14% | . | -64% | . | . | .
O=C(Nc1nc2nccc(-c3ccccc3)n2n1)c1ccccc1 | ? | 2.5µM* | . | ? | 2.8µM* | ?
CCN(CCn1cccn1)C(=O)CCc1nnc(C2(c3ccc(Cl)cc3)CCC2)o1 | 17µM* | ? | . | ? | 28% | 18%
CC(C)c1ccc(-c2noc(SCC(=O)N(C)c3ccc(F)cc3)n2)cc1 | 6µM* | . | . | . | . | .
Cc1nn2c(-c3ccccc3)nnc2c2ccccc12 | 19µM* | ? | 5.6µM* | ? | ? | ?
CCOc1ccc2nc(NC(=O)Nc3cccs3)sc2c1 | 0.76µM* | 1.6µM* | 2.8µM* | ? | ? | 2.6µM*
SMILES | FLuc counter | Rab9 prom act | SMN2 splice up | ELG1 DNA repair | NPC1 prom act | ELG1 genotoxic
Cc1cc(C(F)F)n2nc(C(=O)Nc3sc4c(c3C#N)CCC(C)C4)nc2n1 (configuration not stated) | ? | 3% | -4% | -1% | -1% | 1%
COC(=O)c1c(NC(=O)CN2CCN(C(=O)c3ccco3)CC2)c2cc(C)ccc2n1C | 3% | 12% | -24% | 21µM* | -3% | -12%
c1ccc2oc(C3=NNC(=NC4CC4)SC3)cc2c1 | 0.76µM* | 0.32µM* | 1µM* | ? | 0.28µM* | ?
COc1cccc(C2=Nc3cccc4cccc(c34)N2)c1 | 12µM* | 18% | 1% | -1% | ? | 2%
CC1CCc2c(sc(NC(=O)c3ccccc3C(=O)O)c2C#N)C1 (configuration not stated) | 21µM* | ? | . | ? | ? | ?
c1ccc2c(N3CCOCC3)c3c(nc2c1)CCC3 | 1% | -2% | . | -16% | -4% | -8%
CCc1ccccc1NC(=O)C(=O)NCC(c1cccnc1)N1CCN(c2ccccc2F)CC1 (configuration not stated) | -8% | . | . | . | . | .
CC(C(=O)NC(N)=O)N1C(=O)NC(c2ccccc2)(c2ccccc2)C1=O (configuration not stated) | -1% | 2% | . | 16% | -3% | 0%
CN1C(C(=O)c2ccccc2)=C(NC(=O)c2ccccc2Br)c2ccccc2S1(=O)=O | 2% | . | -7% | . | . | .
COc1ccc(/C=C(\C#N)C(N)=O)c(OC)c1 | . | . | -2%[9.22 µM] | . | . | .
CC(=O)c1ccc(N/N=C(/C(N)=O)C2=NC(C)(C)Cc3ccccc32)cc1 | -8% | -13% | ? | 21µM* | -12% | -7%
Cc1ccc2cc(CN(CC3CCCO3)S(=O)(=O)c3c(C)ccc4nsnc34)c(=O)[nH]c2c1 (configuration not stated) | 4% | -3% | 2% | -9% | -2% | 3%
COc1ccc(OC)c(Nc2ncnc3c2cnn3-c2cccc(C)c2)c1 | -18% | -10% | ? | ? | -26% | 0%
Cc1cccc(CC2CC(=O)N(c3nc4ccccc4s3)C2=O)c1 (configuration not stated) | ? | -2% | 6% | -5% | 0% | -5%
Cc1sc[n+](CC(=O)c2ccc(Br)cc2)c1C | 2% | -1% | . | -4% | -7% | -3%[9.26 µM]
O=C(Cc1ccccc1)N(Cc1cccnc1)c1nc2c(F)cccc2s1 | -9% | . | . | . | . | .
COc1ccc2cnn(CCOc3ccccc3)c(=O)c2c1OC | 4.8µM* | 0.56µM* | 11µM* | ? | 0.79µM* | ?
CCn1ccc(C(=O)Nc2ccc(N(C)C(C)=O)cc2)n1 | ? | ? | 18% | ? | 22% | ?
Cc1csc(NC(=O)c2sccc2C)n1 | 11µM* | 0.89µM* | . | ? | 1.8µM* | ?

Screening data: PubChem BioAssay, National Center for Advancing Translational Sciences (NCATS)
